According to PubChem BioAssay (NCI):
About 79,000 compounds went through this panel and 15% of them were active in at least one assay; those are over-represented in the sample as a whole. Cut-off read from the data, not from the text of the source: active = growth inhibition above about 70%; inactive = the rest.

What was measured:
[1] = NCI Yeast Anticancer Drug Screen. Data for the rad50 strain (AID 155);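 note: 0% = growth of vehicle-only cultures of the same strain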; conditions: S. cerevisiae rad50 strain growth inhibition; at 50.0 µM; active compounds read high
Summary of the method: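 Compounds were tested on a yeast strain with an engineered DNA damage repair alteration; the reported value is growth inhibition normalised to vehicle treatment.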

[2] = NCI Yeast Anticancer Drug Screen. Data for the mec2-1 strain (AID 157); conditions: S. cerevisiae mec2-1 strain, at 50.0 µM, active compounds read high
Summary of the method: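 Using mec2-1 yeast: add compound, measure growth, express inhibition versus vehicle-treated cultures.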

[3] = NCI Yeast Anticancer Drug Screen. Data for the sgs1 mgt1 strain (AID 161);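 note: 0% = growth of cultures given vehicle only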; conditions: S. cerevisiae sgs1 mgt1 strain, at 50.0 µM, active compounds read high
Summary of the method: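 This yeast growth screen uses a strain with defined DNA-repair lesions; compound-treated growth is compared with vehicle-treated growth.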

[4] = NCI Yeast Anticancer Drug Screen. Data for the cln2 rad14 strain (AID 165);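 note: 0% = growth equal to vehicle treated cultures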; conditions: S. cerevisiae cln2 rad14 strain, at 50.0 µM, active compounds read high
Summary of the method: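 Yeast strain cln2 rad14, bearing defects in cell cycle control and DNA repair, serves as the test system; values reflect growth inhibition compared with vehicle.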

[5] = NCI Yeast Anticancer Drug Screen. Data for the bub3 strain (AID 167); conditions: S. cerevisiae bub3 mutant strain, at 50.0 µM, active compounds read high
Summary of the method: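 Growth of a checkpoint-deficient yeast mutant is measured after compound exposure. Values represent inhibition relative to vehicle.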

[6] = NCI Yeast Anticancer Drug Screen. Data for the mlh1 rad18 strain (AID 175); conditions: S. cerevisiae mlh1 rad18 strain growth inhibition; at 50.0 µM; active compounds read high
Summary of the method: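 Steps: expose repair-defective yeast to compound; measure growth; express inhibition against vehicle-treated controls.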

Measured: growth inhibition

CC1CN(C(=S)Nc2ccccc2)CCN1C(=S)Nc1ccccc1 (centres undefined)
inactive: [1] -9% | [2] 8.7% | [3] 6.3% | [4] -42.9% | [5] 0.5% | [6] -7.6%

O=C1/C(=C/c2ccccc2)Oc2cc(O)ccc21
inactive: [1] 31.9% | [2] -13.8% | [3] 33% | [4] 30.4% | [5] 27.4% | [6] 34.9%

COc1ccc2cc(NC(=O)N/N=C\c3ccc([N+](=O)[O-])cc3)ccc2c1
inactive: [1] 27.1% | [2] 7.35% | [3] 19.2% | [4] -8.3% | [5] 12.9% | [6] 27.4%

O=C1Nc2ccccc2C1(N1CCCCC1)N1CCCCC1
inactive: [1] 35.9% | [2] 21.9% | [3] 18.5% | [4] 7.9% | [5] 33.6% | [6] 26.6%

NC(=O)C1CCCCC1C(N)=O (centres undefined)
inactive: [1] -15% | [2] -20.1% | [3] -25.6% | [4] -29.5% | [5] -27.8% | [6] -15.3%

Ic1ccc2c[n+]3ccccc3cc2c1
inactive: [1] -11.7% | [2] 25.9% | [3] 8.85% | [4] -29.8% | [5] 1.75% | [6] -3.95%

CCOC(=O)NC1C2CC3C(C2)C31 (centres undefined)
inactive: [1] -54.6% | [2] -32.7% | [3] -29.4% | [4] -20.6% | [5] -52.4% | [6] -32.5%

Cc1onc(-c2c(F)cccc2Cl)c1C(=O)OCc1c(F)cccc1Cl
inactive: [1] 6.8% | [2] -2.15% | [3] 20.9% | [4] 11.5% | [5] 25.1% | [6] 24.5%

Cc1ncc(CSC(=N)N)n1Cc1ccccc1
inactive: [1] -33.6% | [2] -11.4% | [3] -6.55% | [4] -17.6% | [5] -11.1% | [6] -23.9%

CCC(C=NCCBr)(CCC(=O)OC)CCC(=O)OC
inactive: [1] -7.9% | [2] 16.2% | [3] -13.9% | [4] -8.4% | [5] 12.4% | [6] 10.2%

NC(Cc1ccccc1)C(=O)O (centres undefined)
inactive: [1] -20.7% | [2] -12.4% | [3] -33.9% | [4] -73.7% | [5] -24.9% | [6] -20.6%

CC(=O)OC(C(=O)O)C(OC(C)=O)C(OC(C)=O)C(=O)O (centres undefined)
inactive: [1] 21.5% | [2] 19.2% | [3] 13.8% | [4] -5.85% | [5] 5.7% | [6] 8.4%

CCCCC(CCCC)NCC(C)OC(=O)c1ccc(N)cc1 (centres undefined)
inactive: [1] 20.6% | [2] -2.35% | [3] 0.5% | [4] -26.8% | [5] -6% | [6] 16.3%

NC(=O)SCC(N)C(=O)O (centres undefined)
inactive: [1] 0.25% | [2] -21.4% | [3] 1.55% | [4] 3.55% | [5] 4.95% | [6] 6.8%

CS(=O)(=O)Oc1ncc(Cl)cc1Cl
inactive: [1] -15.4% | [2] 2% | [3] -1.85% | [4] 14.5% | [5] 1.35% | [6] -8.1%

Cc1ccc(-n2c(=O)nc([O-])[n+]3ccccc23)cc1
inactive: [1] -2.85% | [2] -6.85% | [3] -7.95% | [4] -24.8% | [5] -3.75% | [6] 6.65%

CCOC(=O)C1Sc2ccccc2N=C1C (centres undefined)
inactive: [1] 0% | [2] -15.8% | [3] -2.45% | [4] -1.25% | [5] -10.6% | [6] 2.6%

Cc1cc(Br)c(NC(=O)c2c(-c3c(Cl)cccc3Cl)noc2C)c(Br)c1
inactive: [1] -3.35% | [2] -16.3% | [3] -8.15% | [4] 4.9% | [5] -11.7% | [6] 4.9%

O=S(Cc1cnc2ccccc2c1)c1nc2ccccc2nc1-c1cccs1 (centres undefined)
inactive: [1] -10.2% | [2] -28.8% | [3] -20.7% | [4] -11% | [5] -8.4% | [6] -11.7%

COc1ccc(C2OC3=C(Nc4ccc([N+](=O)[O-])cc4N3)C2=O)cc1OC (centres undefined)
inactive: [1] -9.75% | [2] -24.2% | [3] -16.1% | [4] -3.7% | [5] -32.5% | [6] -0.7%

CCCCOC(=O)C(C)OC(=O)Nc1ccccc1 (centres undefined)
inactive: [1] 5.85% | [2] 23.4% | [3] 16.1% | [4] -52.6% | [5] 18.6% | [6] 12%

Cc1c(C)c(CN)c(C)c(C)c1CN
inactive: [1] -30.5% | [2] -47% | [3] -16.6% | [4] -24.2% | [5] -43.4% | [6] -31.7%

Cc1ccc(C2(c3ccc(Cl)cc3)c3ccccc3C3=NCCN32)cc1 (centres undefined)
inactive: [1] 19.9% | [2] 9.15% | [3] 25.6% | [4] 23% | [5] 28.1% | [6] 30.7%

N#CNC(=NCC1CCCO1)Nc1cccnc1 (centres undefined)
inactive: [1] 2.9% | [2] -9.8% | [3] -26.4% | [4] -23.4% | [5] 23.9% | [6] -2.35%

CCC(C)NC(=O)c1cccc2c1-c1ccccc1C2=O (centres undefined)
inactive: [1] -0.05% | [2] -5.15% | [3] 0.35% | [4] 1.4% | [5] 25.2% | [6] 14.4%

COC(=O)N/N=C/c1cccnc1
inactive: [1] 2.05% | [2] -6.6% | [3] -3.05% | [4] -72.2% | [5] 9.8% | [6] -26.8%

O=C(NC1CCCCC1C1CCCCC1)c1ccc(Cl)cc1 (centres undefined)
inactive: [1] 1.55% | [2] 2.5% | [3] -1.3% | [4] -10.9% | [5] 7.15% | [6] 6.45%

CS(=O)CCN=Cc1ccc(N=Nc2ccc(O)cc2)cc1 (centres undefined)
inactive: [1] 5.8% | [2] 1.65% | [3] -0.85% | [4] -33.4% | [5] 13.5% | [6] 2.65%

CN1CCN(CCCO)CC1
inactive: [1] -15.2% | [2] 3.3% | [3] -8.85% | [4] -16.4% | [5] 5.05% | [6] -0.25%

CC(C)(C)OC(=O)Cn1ncn(NC(=O)Cc2ccccc2)c1=O
inactive: [1] -20.5% | [2] -24.5% | [3] -21.4% | [4] -56.2% | [5] -38.2% | [6] -0.1%

CCN(CC)C(=O)c1c(-c2ccccc2)nc(-c2ccccc2)c(C(=O)N(CC)CC)c1Cl
inactive: [1] 42% | [2] 14.6% | [3] 21.6% | [4] 21.6% | [5] 1.05% | [6] 27.8%

COCc1onc(-c2ccc(OC)cc2)c1-c1ccc(OC)cc1
inactive: [1] 8.25% | [2] 20.4% | [3] 3.6% | [4] 30.9% | [5] 49.4% | [6] 31.4%

Clc1c(Cl)c(CBr)c(Cl)c(-c2c(Cl)c(Cl)c(Cl)c(CBr)c2Cl)c1Cl
inactive: [1] 2.15% | [2] -4.1% | [3] -2.55% | [4] -25.7% | [5] 2.45% | [6] -1.1%

COc1ccc(OCC(C)(C)O)cc1
inactive: [1] -12.6% | [2] -0.4% | [3] 5.6% | [4] 0.2% | [5] -11.2% | [6] -2.55%

NC(=O)C(N)C(N)=NCc1ccccc1 (centres undefined)
inactive: [1] 10% | [2] 1.35% | [3] 4.15% | [4] -7.25% | [5] -2.3% | [6] 13.5%

Nc1ccc2c(c1)Oc1c(F)c(F)cc3c(=O)c(C(=O)O)cn-2c13
inactive: [1] 6.9% | [2] 11.2% | [3] 7.7% | [4] 16.1% | [5] 0% | [6] 48.1%

CC12CCC(CC1)C(C)(C)N=C(N)S2
inactive: [1] -3.1% | [2] -10.8% | [3] -2.75% | [4] -18% | [5] -11.2% | [6] -20%

CN(C=O)c1cccc(C(=O)O)c1
inactive: [1] 4.05% | [2] -1.2% | [3] -3.95% | [4] -29.5% | [5] -2.35% | [6] 7.45%

CN(C)C(=O)Nc1cccc(OC(=O)NC2CC2)c1
inactive: [1] 4.4% | [2] 16.9% | [3] 26.9% | [4] -8.35% | [5] 19.8% | [6] -4.1%
